Test results taken from PubChem BioAssay (NCI).
Compounds without any hit were thinned out: in the full panel of roughly 83,000, 20% have a hit.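 48-hour exposure, single concentration, 96-well plates; percent growth endpoint where 0 means no net growth. Active: below 10.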 Unmarked numbers belong to inactive results. Calls of active or inactive are those of the source.

Columns and labels:
Assay in all cases: NCI-60 one-dose screen, 48 h (100 = growth as untreated, 0 = no growth, -100 = all killed)
Details in all cases: 10 µM unless noted
SK-MEL-2 melanoma = system: SK-MEL-2 melanoma
EKVX NSCLC = system: EKVX NSCLC
SN12C renal = system: SN12C renal
UO-31 renal = system: UO-31 renal
TK-10 renal = system: TK-10 renal
ACHN renal = system: ACHN renal
CAKI-1 renal = system: CAKI-1 renal
A498 renal = system: A498 renal
CCRF-CEM leukemia = system: CCRF-CEM leukemia
MOLT-4 leukemia = system: MOLT-4 leukemia
SR leukemia = system: SR leukemia
RPMI-8226 leukemia = system: RPMI-8226 leukemia
OVCAR-8 ovarian = system: OVCAR-8 ovarian
OVCAR-5 ovarian = system: OVCAR-5 ovarian
OVCAR-4 ovarian = system: OVCAR-4 ovarian
IGROV1 ovarian = system: IGROV1 ovarian
OVCAR-3 ovarian = system: OVCAR-3 ovarian
HS 578T breast = system: HS 578T breast
NCI/ADR-RES ovarian = system: NCI/ADR-RES ovarian
SK-OV-3 ovarian = system: SK-OV-3 ovarian

Row | SMILES | growth (SK-MEL-2 melanoma) | growth (EKVX NSCLC) | growth (SN12C renal) | growth (UO-31 renal) | growth (TK-10 renal) | growth (ACHN renal) | growth (CAKI-1 renal) | growth (A498 renal) | growth (CCRF-CEM leukemia) | growth (MOLT-4 leukemia) | growth (SR leukemia) | growth (RPMI-8226 leukemia) | growth (OVCAR-8 ovarian) | growth (OVCAR-5 ovarian) | growth (OVCAR-4 ovarian) | growth (IGROV1 ovarian) | growth (OVCAR-3 ovarian) | growth (HS 578T breast) | growth (NCI/ADR-RES ovarian) | growth (SK-OV-3 ovarian)
1 | COc1ccc(N=C2NN=C(c3ccc(F)cc3)CS2)cc1OC | 66.4% | 99% | 98.1% | 44.2% | 89.8% | 93.7% | 84.9% | 86.1% | 81.8% | 73.4% | 53% | 74.4% | 105% | 85.7% | 103% | -11.7% (active) | 96.6% | 110% | 97.6% | 
2 | COc1ccc(OC)c(NC(=O)c2cc(S(=O)(=O)N3CCc4ccccc43)ccc2OC)c1 | 36.4% | 94.9% | 95% | 42.2% | 91.9% | 93.3% | 107% | 69.8% | 107% | 106% |  | 82.6% | 75.5% | 89.8% | 94.2% | -39.9% (active) | 112% | -43.4% (active) | 94.3% | 92.6%
3 | COc1ncc(-c2ccc3ncnc(Nc4cccc(Cl)c4)c3c2)cc1NS(=O)(=O)C1CC1 | 36.5% | 12.3% | 31.2% | 22.5% | 1.03% (active) | 23.9% | 27.8% | 15.7% | 33.2% | -0.986% (active) | 46.9% |  | 41.7% | 28% | 34.8% | -38.6% (active) | 20.1% | 13.6% | 40.8% | 8.08% (active)
4 | Cc1nc2scc(-c3ccccc3)n2c(=O)c1CCO | 124% | 92.3% | 98.8% | 72.5% | 99.9% | 98.9% | 80.5% | 86.8% | 103% | 106% |  | 102% | 109% | 109% | 93.8% | 98.1% | 100% | 95% | 112% | 105%
5 | Cc1cc2c(C(C)C)c(O)c(O)c(C=NCCCCCCC(=O)O)c2c(O)c1-c1c(C)cc2c(C(C)C)c(O)c(O)c(C=NCCCCCCC(=O)O)c2c1O | 28.5% | 27.7% | 35.7% | 28.8% | 17.3% | 42.1% | 63.3% | 36.6% | 18.1% | 18.5% |  | 10.1% | 30.6% | 55.9% | 28.2% | 28.6% | 25.8% | 22.2% | 67.6% | 63.7%
6 | CC/C=C\C/C=C\C[C@H](O)C/C=C1/C(=O)C=C[C@H]1C/C=C\CCC(=O)OC | 65.6% [8.25 µM] | 39% [8.25 µM] | 1.16% [8.25 µM] (active) | 48.1% [8.25 µM] | 58.7% [8.25 µM] | 26.9% [8.25 µM] | 55.3% [8.25 µM] | 107% [8.25 µM] | -1.3% [8.25 µM] (active) | 32.7% [8.25 µM] | 7.38% [8.25 µM] (active) | 3.22% [8.25 µM] (active) | 15.3% [8.25 µM] | 71.1% [8.25 µM] |  | 37.3% [8.25 µM] | 4.28% [8.25 µM] (active) | 69.1% [8.25 µM] | 39.8% [8.25 µM] | 85.6% [8.25 µM]
7 | Cc1cc(C(=O)CSc2nc3ccccc3c(=O)[nH]2)c(C)n1C | 87.9% | 94.9% | 95.4% | 38.9% | 93.1% | 107% | 95.9% | 74.6% | 87.2% | 118% |  | 91.6% | 96.4% | 90.8% | 123% | -33.9% (active) | 91% | -35.7% (active) | 103% | 108%
8 | O=[N+]([O-])c1cccc(-c2cc(-c3cc(Br)ccc3O)[nH]n2)c1 | 24% | 18.1% | 24.8% | 20.1% | 12.5% | 10.2% | 40.5% | 40% | 8.04% (active) | 4.68% (active) | 19.7% | -2.85% (active) | 33.9% | 55.4% | 16.3% | 13.7% | 2.12% (active) | 46.6% | 19.2% | 
9 | CCOC(=O)/C=C\C(=O)NC(N)=O | 101% | 98.8% | 103% | 90.8% | 97.8% | 112% | 96% | 107% | 93.9% | 86.5% |  | 98.5% | 104% | 113% | 120% | 104% | 110% | 102% | 106% | 95.9%
10 | Nc1ccccc1C#C/C=C\C#Cc1cccc(O)c1 | 20.2% | 71.8% | 67.2% | 12.4% | 83.8% | 36.4% | 31.3% | 78.6% | 32% | 27.1% | 13% | 34% | 84.9% | 62.6% | 45% | -19.5% (active) | 43% | 64.3% | 31.8% | 
11 | COc1cc2c(cc1OCCCCn1c(-c3cc(=O)c4ccccc4o3)nc3ccccc31)N=C[C@@H]1CCCN1C2=O | 26.7% | 129% | 102% | 35.8% | 157% | 93.1% | 82.8% | 121% | 49.4% | 82.4% | 39.8% | 67.7% | 106% | 111% |  | -16.3% (active) | 111% | 116% | 110% | 109%
12 | O=C(Nc1ccc(I)cc1)c1cccc([N+](=O)[O-])c1O | -11.9% (active) | 8.49% (active) | 20.3% | -0.371% (active) | 7.73% (active) | 21.8% | 13.4% | -6.2% (active) | 25.9% | 8.55% (active) |  | 6.95% (active) | 17.1% | 43.4% | 19.1% | 30.4% | 7.89% (active) | 42.6% | 9.57% (active) | -2.55% (active)
